Compound activity deposited in PubChem BioAssay by several laboratories.
Shn3 3UTR inh – reduces Shn3 3'UTR luciferase signal in osteoblasts; inhibition, % at 12.5 µM; Clone20 osteoblast Shn3 3'UTR firefly luciferase, 24 h; AID 588674; actives 0.52% (n = 360,000);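 active means mean inhibition of at least 75% with every replicate also reaching 75%; inconclusive means mean inhibition at least 75% but some replicate below; inactive means mean inhibition below 75%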;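 further: 0% = median of neutral control wells and 100% = pilot-screen positive control compound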
TROY signal inh – blocks TROY-dependent signaling in reporter cells; AID 1347056; actives 0.98% (n = 360,000); Q293 LMP1-TROYcd NF-kB luciferase reporter, 4 h; inhibition, % at 10 µM;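 active means compounds whose plate-normalised and pattern-corrected inhibition of the luciferase reporter signal at the single screening dose is 50% or more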
Peg3 promoter – inhibitors of Peg3 promoter. HeLa PEG-Prom luciferase reporter, luminescence, overnight. inhibition, % at 20 µM. actives 1.7% (n = 360,000). AID 588405;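 active means inhibition of at least 50% at 20 µM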
TWEAK-Fn14 inh – inhibitors of TWEAK-Fn14 interaction signaling. AID 1159606. inhibition, % at 10 µM. TWEAK-stimulated Fn14 reporter cells, luciferase luminescence, 8 h. actives 2% (n = 360,000); in the data active means inhibition above about 50%
EBV LMP1 NFkB – reduces LMP1-driven NF-kappaB luciferase signal | AID 504558 | actives 0.69% (n = 350,000) | LMP1-induced NF-kappaB luciferase reporter cells, luminescence | inhibition, % at 12.5 µM; in the data active means inhibition above about 41%; inconclusive means no clear call, values can overlap the other calls;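 further: 0% = neutral control wells and 100% = reference inhibitor control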
MITF TRPM1 inh – reduces MITF-dependent TRPM1 promoter luciferase signal | inhibition, % at 12.5 µM | SK-MEL-5 TRPM1 promoter luciferase, 24 h | actives 0.83% (n = 330,000);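 active means mean inhibition across replicates of 60% or more, whatever share of single replicates reaches that level; inconclusive means some that reach 60%, reason not given; inactive means mean inhibition across replicates below 60%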
Numbers without * were called inactive; ? = inconclusive; . = not tested or not shown. Most compounds without a hit are left out; they make up all but 4.1% or so of the library.

SMILES	Shn3 3UTR inh	TROY signal inh	Peg3 promoter	TWEAK-Fn14 inh	EBV LMP1 NFkB	MITF TRPM1 inh
COc1ccc(N2CC(C(=O)NCc3nnnn3-c3ccc(C)c(C)c3)CC2=O)cc1 (stereo not drawn)	1	-18	9	3	-5	9
CCN(CC(=O)Nc1c(F)cccc1F)C(=O)c1ccc(=O)n(C)n1	-8	16	-8	9	4	3
CCN(c1ccc(OC)cc1)S(=O)(=O)N1CCCC(C(=O)NC(C)c2ccccc2)C1 (stereo not drawn)	6	-11	5	-6	.	.
O=C(C[C@H]1C[C@H](C(=O)N2CCCCC2)[C@@]2(CCc3ccccc3)c3[nH]c4ccc(Cl)cc4c3CCN2C1=O)NCc1cccc(C(F)(F)F)c1	65	16	5	53*	14	38
CSc1cccc(CN2CCC(CO)(Cc3cccc(C(F)(F)F)c3)CC2)c1	49	-1	52*	-16	0	0
C=CCC[C@@H](Cc1ccc(F)cc1)C(=O)OC[C@@H](Cc1c[nH]c2ccccc12)NC(=O)[C@@H](CC=C)CC(=O)N(CCO)Cc1ccccc1	-2	26	38	49	2	16
COc1ccccc1NC(=O)C1CCN(C(=O)C2CC(=O)N(c3ccc(C)cc3)C2)CC1 (stereo not drawn)	-1	20	-4	-10	-3	-6
COc1ccc(-c2cc(C(=O)Nc3sc4c(c3C#N)CCCC4)c3ccccc3n2)cc1	-10	-12	11	-18	9	16
COc1cccc(/C=N/Nc2ccc([N+](=O)[O-])cn2)c1O	79	56*	59*	89*	52*	12
O=C(/C=C/c1ccc(Cl)c([N+](=O)[O-])c1)Nc1ccc(NC(=O)c2ccco2)cc1	-2	-7	61*	-18	-1	3
Cc1ccccc1Oc1ccc2c(c1)[C@@H]1C[C@H](N(C)C(=O)Nc3cc(Cl)cc(Cl)c3)[C@H]([C@H](C)O)C(=O)N1CC2	4	-8	68*	16	13	-7
Cc1ccccc1-c1nc(CN2CCC(C(=O)NCCCN3CCCC(C)C3)CC2)c(C)o1 (stereo not drawn)	20	3	23	-13	-15	94*
COC(=O)N1C(=O)[C@](c2ccccc2)(C2CCCCC2)N1C(=O)OC	-4	17	42	51*	0	21
CC(=O)c1sc(NC(=O)C=C(C)C)nc1C	-24	-39	-102	-12	-14	-33
CC1=NOC(=O)/C1=C\c1ccc(-c2ccc(Br)cc2)o1	41	73*	89*	64*	6	79*
CC(C)(C)n1nnnc1C(c1cccc(C#N)c1)N1CCCc2ccccc21 (stereo not drawn)	7	38	21	50*	0	13
Cc1cc(C)n(CCC(=O)N/N=C/c2ccc(O)cc2)n1	2	9	1	6	5	-15
CCOC(=O)c1cc2c(=O)n3cccc(C)c3nc2n(CCOC)c1=NC(C)=O	1	12	16	-36	-1	9
Cc1ccc(CNC(=O)C2CCC(=O)N(Cc3ccc(Cl)cc3)C2)cc1F (stereo not drawn)	1	-17	6	12	-3	14
O=C(CSc1cccc2cccnc12)N/N=C/c1ccc(O)cc1	.	-11	13	-2	7	-9
Cc1nc2ccccn2c1C(=O)/C=C/c1cccc([N+](=O)[O-])c1	-40	36	102*	94*	32	71*
CCCCCCCN(C(=O)CCl)c1cccc(C)c1	-30	-9	6	17	1	40
CC(=O)c1cccc2c(O)c(C3=Nc4ccccc4C3=O)[nH]c12	-73	54*	-212	11	-36	40
CCc1ccc2nc(N(CCCN(C)C)C(=O)c3ccc(S(=O)(=O)N(C)C4CCCCC4)cc3)sc2c1	24	-22	79*	-30	-5	96*
O=CN1CCN(c2c([N+](=O)[O-])c(=O)oc3ccccc23)CC1	-46	-1	7	13	-1	37
SMILES	Shn3 3UTR inh	TROY signal inh	Peg3 promoter	TWEAK-Fn14 inh	EBV LMP1 NFkB	MITF TRPM1 inh
CCCCCCCC(=O)Nc1ccc(C(=O)N/N=C/c2cccc([N+](=O)[O-])c2)cc1	39	-25	101*	-59	-58	72*
O=C(C/C=N/OCc1c(Cl)cccc1Cl)c1cnc(-c2ccccc2)s1	1	54*	-12	-16	2	-8
Cc1cc(C)c(C(=O)Nc2ccc3c(c2)OCCO3)c(C)c1	-20	-70	-134	-21	-22	.
O=C(c1ccccc1)N1CCSc2sccc2C1=O	27	-40	27	-4	72*	50
c1ccc(CCc2nn3c(-c4ccncc4)nnc3s2)cc1	8	29	-35	74*	29	-19
COc1ccc(NC(=O)N(C)[C@H]2C[C@H]3c4[nH]c5ccccc5c4CCN3C[C@H]2[C@H](C)O)cc1	1	-20	-7	-2	5	.
Cc1cc(C(=O)NNC(=O)c2ccc(Cl)cc2Cl)c(C)o1	-10	-9	-82	10	2	-35
Cn1ncc2c(O/N=C(\N)c3ccc(C(F)(F)F)cc3)ncnc21	27	13	107*	-17	-11	9
COc1cccc(-c2nc(NC(C)C)c3ccccc3n2)c1O	11	28	37	68*	6	11
COc1ccc(C(=O)COC(=O)CCS(=O)(=O)c2ccc(C)cc2)c(OC)c1	3	-9	10	7	-2	0
CC1CCCC(C)N1C(=O)CN1C(=O)c2ccccc2S1(=O)=O (stereo not drawn)	-3	-8	-30	6	3	.
NC(=S)N/N=C\c1c(OCc2ccccc2Cl)ccc2ccccc12	16	22	17	57*	17	45
COc1cccc2c1C(CO)N1C(C#N)C3CC(C(=O)O)C(C1C2)N3C (stereo not drawn)	-94	51*	108*	102*	89*	67*
CCCOc1ccc(F)cc1-c1cc(C(=O)Nc2cc(OC)c(OC)c(OC)c2)[nH]n1	22	9	44	64*	.	.
CCC(=O)OCOc1ccc(/C=C2/CCC(CN(C)C)C2=O)cc1 (stereo not drawn)	78	-7	100*	37	1	67*
NC(=O)C1=C(N=C2CCCCC2)CCCC1	-3	-12	-1	-10	2	-1
CCOc1ccccc1/C=C(/NC(=O)c1ccccc1)C(=O)N(CC)CC	19	50*	7	58*	-3	9
CCN1CCN(Cc2ccc(NC(=O)c3ccc(C)c(NC(=O)c4ccno4)c3)cc2C(F)(F)F)CC1	18	4	18	-53	47*	-6
CCOc1ccc(/C=N/NC(=O)c2ccccc2C)cc1CN1CC2CC(C1)c1cccc(=O)n1C2 (stereo not drawn)	-1	-4	-8	8	-3	5
CS(=O)(=O)c1nc(-c2ccccc2)cc(C(F)(F)F)n1	95*	53*	104*	47	30	95*
Cc1nnc(C)n1/N=C/c1ccc2c(c1)OCCO2	1	-5	-3	1	-29	12
CN1CCC2(CC1)Nc1nc(SCc3ccc(Cl)cc3)nn1C1=C2CN(C)CC1	-3	-2	52*	-40	-27	55
